Among the data in PubChem BioAssay are log fold change Tl+ flux values, retold here.

Values without a mark were called inactive. The source made the active and inactive calls.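 How the source made its calls: active means thallium flux through the channel raised or lowered by more than 3 SD from vehicle-only wells, actives on both sides; inactive means the rest.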

What all share (test): BK channel mutant inhibitors and activators – cell-based, U2OS BacMam, thallium flux, beta subunits, selectivity assay, profiling panel (AID 1259406);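 further: initial slope of Thallos dye fluorescence rise after thallium is added; log ratio against the mean of 0.3% DMSO vehicle wells on the same plate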
Experiment [1] deals with F380Y. The note with it: U2OS BacMam BK variants, at 30 µM.
Experiment [2] deals with F380Y/beta1. As to conditions: U2OS BacMam BK variants, at 30 µM.
Experiment [3] deals with F380Y/beta2Delta. The note with it: U2OS BacMam BK variants, at 30 µM.
The test system of experiment [4] is F380Y/beta4. As to conditions: U2OS BacMam BK variants, at 30 µM.
The target of experiment [5] is Calcium-activated potassium channel subunit alpha-1 (Homo sapiens) + Leucine-rich repeat-containing protein 26 (Homo sapiens) (UniProt Q12791+Q2I0M4). As to conditions: U2OS BacMam BK variants, F380Y/Slo1WT/gamma1, at 30 µM.
The subject of experiment [6] is R275C. The note with it: U2OS BacMam BK variants, at 30 µM.
Experiment [7] concerns R275C/beta1. The note with it: U2OS BacMam BK variants, at 30 µM.
Experiment [8] deals with R275C/beta2Delta. As to conditions: U2OS BacMam BK variants, at 30 µM.
For experiment [9], the system named is R275C/beta4. The note with it: U2OS BacMam BK variants, at 30 µM.
For experiment [10], the system named is R275C/Slo1WT/beta2. As to conditions: U2OS BacMam BK variants, at 30 µM.

Sequence of Calcium-activated potassium channel subunit alpha-1 (Homo sapiens) + Leucine-rich repeat-containing protein 26 (Homo sapiens) (Q2I0M4 whole entry, looked up, one chain of several): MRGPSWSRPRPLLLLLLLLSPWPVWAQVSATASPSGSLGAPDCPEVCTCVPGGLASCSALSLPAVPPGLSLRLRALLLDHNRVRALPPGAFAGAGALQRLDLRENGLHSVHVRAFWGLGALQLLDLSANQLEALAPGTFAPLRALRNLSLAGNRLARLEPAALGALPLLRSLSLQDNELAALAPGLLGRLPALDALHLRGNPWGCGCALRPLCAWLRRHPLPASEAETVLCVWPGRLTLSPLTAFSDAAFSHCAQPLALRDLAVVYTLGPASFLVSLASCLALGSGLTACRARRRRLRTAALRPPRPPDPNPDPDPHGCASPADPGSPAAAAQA

As to `Cc1c(C(=O)Nc2ccc(N3CCOCC3)c(Cl)c2)cnn1-c1ccc(F)cc1`, the log fold change Tl+ flux is -0.0177 in [1]; -0.00879 in experiment [2]; -0.0427 in [3]; 0.0219 in [4]; -0.0278 in experiment [5]; -0.00699 in [6]. Besides, the log fold change Tl+ flux in experiment [7] was 0.0051; in experiment [8], -0.0229; in experiment [9] it was 0.0362; in experiment [10], 0.000473.
For `COC(=O)c1cc(C)nc(Sc2n[nH]c(-c3cc(Cl)cc(Cl)c3)n2)n1`, the log fold change Tl+ flux in experiment [1] is -0.0391; in experiment [2], 0.0897 (active); in [3], 0.0312; in experiment [4], 0.046; in [5], 0.044; in [6], 0.00719. Moreover, the log fold change Tl+ flux was 0.0447 in [7], 0.0581 in [8], 0.0071 in [9] and 0.059 in experiment [10].
On to `O=S(=O)(CCN1CCN(Cc2ccccc2)CC1)c1ccc(F)cc1`, for which the log fold change Tl+ flux was -0.000988 in experiment [1]; 0.0135 in [2]; 0.0237 in experiment [3]; 0.0241 in [4]; 0.000113 in experiment [5]; 0.0486 in [6]. Further, the log fold change Tl+ flux in experiment [7] was 0.0249; in experiment [8], 0.00728; in experiment [9] it was 0.0441; in experiment [10], -0.0289.
As for `CCc1cc(C(=O)c2ccc(OC)cc2)c(NC(=O)CN2CCN(C)CC2)s1`, the log fold change Tl+ flux in [1] is -0.0314; in [2], -0.0083; in experiment [3], -0.00202; in [4], -0.0121; in [5], 0.0213; in experiment [6], -0.0119. Further, the log fold change Tl+ flux is -0.00614 in [7], 0.00802 in [8], 0.0372 in experiment [9] and -0.00941 in experiment [10].
Consider `O=C(Nc1c(S(=O)(=O)c2ccccc2)csc1Br)c1ccccc1Cl`, for which the log fold change Tl+ flux in experiment [1] is -0.0373; in experiment [2] it was 0.0138; in experiment [3], -0.0509; in experiment [4], 0.0338; in experiment [5], 0.0104; in experiment [6], -0.0217. Further, the log fold change Tl+ flux in experiment [7] was 0.0155; in experiment [8] it was -0.0307; in experiment [9], 0.00756; in experiment [10], 0.0177.
As to `CCCCCCCCCCCC(=O)N1CC(=O)NC(=O)C1`, the log fold change Tl+ flux was -0.0479 in experiment [1]; -0.037 in experiment [2]; -0.0133 in experiment [3]; -0.0202 in experiment [4]; 0.0655 in experiment [5]; -0.0151 in experiment [6]. Also, the log fold change Tl+ flux in experiment [7] is -0.0193; in experiment [8] it was 0.0154; in experiment [9], -0.0342; in [10], 0.0104.
In the case of `O=C(NC(=O)C12CC3CC(CC(C3)C1)C2)Nc1ccc(Cl)cc1`, the log fold change Tl+ flux was 0.00432 in experiment [1]; -0.0267 in experiment [2]; -0.0384 in experiment [3]; -0.0415 in [4]; 0.0168 in experiment [5]; -0.00652 in experiment [6]. The log fold change Tl+ flux in experiment [7] is -0.0129; in [8] it was -0.0163; in experiment [9], 0.0337; in experiment [10] it was -0.0195.
As to `Cc1noc(C)c1C(=O)Sc1nccc(C(F)(F)F)n1`, the log fold change Tl+ flux in experiment [1] was -0.0193; in [2], 0.00713; in [3], -0.00114; in experiment [4], 0.0508; in experiment [5], -0.00072; in experiment [6], 0.00122. Moreover, the log fold change Tl+ flux in experiment [7] is 0.0433; in experiment [8], -0.013; in experiment [9], 0.0297; in experiment [10] it was -0.0512.
`S=c1sc2c(s1)SCC1(CS2)OCCO1`: the log fold change Tl+ flux in experiment [1] was -0.0425; in experiment [2], 0.0267; in [3] it was -0.0279; in experiment [4], 0.0791; in [5] it was 0.000395; in [6], -0.0211. Also, the log fold change Tl+ flux in experiment [7] is -0.0642; in [8], -0.0207; in experiment [9], -0.0357; in experiment [10] it was -0.00583.
`Cc1nn(C)c(NCc2cccs2)c1[N+](=O)[O-]`: the log fold change Tl+ flux was 0.0023 in experiment [1]; 0.00245 in experiment [2]; 0.0628 in experiment [3]; 0.018 in experiment [4]; 0.0148 in experiment [5]; -0.00626 in [6]. Further, the log fold change Tl+ flux in experiment [7] was -0.0048; in experiment [8], 0.028; in experiment [9] it was -0.0356; in [10], -0.0229.
With `FC(F)(F)COc1ccc(-c2nnc(SCc3ccccc3C(F)(F)F)o2)cn1`, the log fold change Tl+ flux was 0.00456 in experiment [1]; -0.0223 in [2]; -0.0257 in experiment [3]; -0.0497 in experiment [4]; -0.0179 in [5]; -0.0108 in experiment [6]. Moreover, the log fold change Tl+ flux in experiment [7] was 0.0313; in experiment [8], -0.0204; in [9], 0.0273; in experiment [10] it was 0.0157.
Take `COc1ccc(CCN=Cc2ccccn2)cc1OC`: the log fold change Tl+ flux in experiment [1] was -0.038; in experiment [2] it was 0.0306; in experiment [3], 0.00295; in experiment [4], -0.00225; in [5] it was -0.032; in [6], -0.0485. Further, the log fold change Tl+ flux in experiment [7] was -0.0399; in experiment [8], -0.0772; in [9] it was -0.0204; in experiment [10] it was -0.00322.
As for `Cc1noc(C=Cc2sccc2C2OCCO2)c1[N+](=O)[O-]`, the log fold change Tl+ flux in [1] was 0.00373; in experiment [2], 0.00792; in [3], -0.0403; in experiment [4] it was -0.0687; in experiment [5], -0.0936; in experiment [6], 0.00445. Besides, the log fold change Tl+ flux in experiment [7] is -0.0604; in [8], -0.0701; in experiment [9] it was -0.00776; in [10], -0.000775.
